Records with an inconclusive call do not appear. Calls of active or inactive are those of the source. Calls come from the whole dose curve; as a rule, active = well fitted cell-killing curve with a large enough effect; inconclusive = small, poorly fitted or top-dose-only effect, or effect the other way; inactive = no such curve, though single readings can be large or run the other way.

Consider 34 compounds from PubChem BioAssay (NCATS).
Potency is the fitted concentration of half-maximal effect.

One test is described as follows: Quantitative High-Throughput drug screen in 47 multiple myeloma cell lines against the NCATS MIPE library collection: SKMM1_PLB cell viability assay (AID 1919863). Note: nearly all actives have a fitted effect of over 35% in size. The settings on record: SKMM1 myeloma viability, CellTiter-Glo ATP, 48 h; viability: hits give low values. The method in brief: (§1)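 Viability after 48 h drug exposure was measured as ATP-dependent luminescence. Cells, 500 per well, sat at 37 °C under 5% CO2; DMSO wells set 100%, media-only wells 0%.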
A general note: Cellular ATP, detected with luciferase, serves as a proxy for viable cell number.
As usually defined, the viability is a read-out of living cells in per cent, often relative to untreated cells. `COc1cc2nc(N3CCN(C(=O)C4COc5ccccc5O4)CC3)nc(N)c2cc1OC` (stereo not drawn): the viability is 137% (inactive).

As for `CC(C)(Oc1ccc(C2CC2(Cl)Cl)cc1)C(=O)O` (stereo not drawn), the viability was 131% (inactive).

`COc1ccc2[nH]cc(CCNC(C)=O)c2c1`: the viability is 123% (inactive).

As for `CN(C)C(=N)N=C(N)N`, the viability is 138% (inactive).

Consider `CC(C)(C)C(=O)Oc1ccc(S(=O)(=O)Nc2ccccc2C(=O)NCC(=O)O)cc1`, for which the viability is 142% (inactive).

For `Cn1c(=O)c2[nH]cnc2n(C)c1=O`, the viability is 104% (inactive).

In the case of `O=C(Nc1ccc([N+](=O)[O-])cc1Cl)c1cc(Cl)ccc1O`, the Potency is 1.48 µM (active).

Regarding `Cc1cc(C(C)(C)C)cc(C)c1CC1=NCCN1`, the viability is 116% (inactive).

`CN1CCC(=C2c3ccccc3CC(=O)c3sccc32)CC1`: the viability was 102% (inactive).

In the case of `COc1ccccc1OCC(O)CN1CCN(CC(=O)Nc2c(C)cccc2C)CC1` (stereo not drawn), the viability was 110% (inactive).

On to `Nc1nc2c(ncn2COC(CO)CO)c(=O)[nH]1`, for which the Potency is 20.9 µM (active).

Take `NC12CC3CC(CC(C3)C1)C2`: the viability is 134% (inactive).

For the compound `CC[N+](CC)(CC)CCOc1cccc(OCC[N+](CC)(CC)CC)c1OCC[N+](CC)(CC)CC`, the viability was 112% (inactive).

Take `CCN1CCCC1CNC(=O)c1cc(S(=O)(=O)CC)c(N)cc1OC` (stereo not drawn): the viability was 121% (inactive).

A short description of another test: Quantitative High-Throughput drug screen in 47 multiple myeloma cell lines against the NCATS MIPE library collection: U266_ATCC cell viability assay (AID 1919864). Note: nearly all actives have a fitted effect of over 35% in size. The settings on record: U266 myeloma viability, CellTiter-Glo ATP luminescence, 48 h; series mostly up to 45.8 µM. In a few lines: as §1
For `CN1CCC(=C2c3ccccc3C=Cc3ccccc32)CC1`, the Potency is 16.6 µM (active).

Turning to `CN(C)CCCN1c2ccccc2CCc2ccc(Cl)cc21`, the Potency is 0.526 µM (active).

Consider `Cc1cc(C(C)(C)C)c(O)c(C)c1CC1=NCCN1`, for which the Potency result was “inactive”.

`COc1cc2nc(N(C)CCCNC(=O)C3CCCO3)nc(N)c2cc1OC` (stereo not drawn): the Potency entry is “inactive”.

`CC(C)(Oc1ccc(C2CC2(Cl)Cl)cc1)C(=O)O` (stereo not drawn): the Potency entry was “inactive”.

For `COc1cc2nc(N3CCN(C(=O)c4ccco4)CC3)nc(N)c2cc1OC`, the Potency is 18.7 µM (active).

`CN(C)C(=O)C(CCN1CCC(O)(c2ccc(Cl)cc2)CC1)(c1ccccc1)c1ccccc1`: the Potency is 18.7 µM (active).

As to `COc1ccc2[nH]cc(CCNC(C)=O)c2c1`, the Potency was 8.33 µM (active).

Take `CC#C[C@]1(O)CC[C@H]2[C@@H]3CCC4=CC(=O)CCC4=C3[C@@H](c3ccc(N(C)C)cc3)C[C@@]21C`: the Potency is 0.662 µM (active).

For the compound `NC(=O)NO`, the Potency was 2.64 µM (active).

Consider `Cn1c(=O)c2c(ncn2C)n(C)c1=O`, for which the Potency entry is “inactive”.

Take `CC[C@@]1(O)C(=O)OCc2c1cc1n(c2=O)Cc2cc3c(CN(C)C)c(O)ccc3nc2-1`: the Potency is 13.2 µM (active).

In the case of `CN(C)C(=N)N=C(N)N`, the Potency entry is “inactive”.

For the compound `Cn1c(=O)c2[nH]cnc2n(C)c1=O`, the Potency was 20.9 µM (active).

For `CC(C(=O)O)c1cccc(C(=O)c2ccccc2)c1` (stereo not drawn), the Potency entry was “inactive”.

In the case of `Cc1cc(C(C)(C)C)cc(C)c1CC1=NCCN1`, the Potency entry is “inactive”.

With `O=c1[nH]cc(F)c(=O)[nH]1`, the Potency is 3.32 µM (active).

`CN(Cc1cnc2nc(N)nc(N)c2n1)c1ccc(C(=O)N[C@@H](CCC(=O)O)C(=O)O)cc1`: the Potency is 0.148 µM (active).

For the compound `O=C1c2c(O)ccc(O)c2C(=O)c2c(NCCNCCO)ccc(NCCNCCO)c21`, the Potency was 1.05 µM (active).

In the case of `OCCN(CCO)c1nc(N2CCCCC2)c2nc(N(CCO)CCO)nc(N3CCCCC3)c2n1`, the Potency is 23.5 µM (active).

On to `COc1ccccc1OCC(O)CN1CCN(CC(=O)Nc2c(C)cccc2C)CC1` (stereo not drawn), for which the Potency entry is “inactive”.

On to `Nc1nc2c(ncn2COC(CO)CO)c(=O)[nH]1`, for which the Potency was 23.5 µM (active).

In the case of `CC(C)NCC(O)c1ccc(O)c(O)c1` (stereo not drawn), the Potency was 16.6 µM (active).

`NC12CC3CC(CC(C3)C1)C2`: the Potency was 26.4 µM (active).

Turning to `CCC1(c2ccccc2)C(=O)NCNC1=O`, the Potency was 2.96 µM (active).

As for `CC[N+](CC)(CC)CCOc1cccc(OCC[N+](CC)(CC)CC)c1OCC[N+](CC)(CC)CC`, the Potency entry was “inactive”.

As for `CS(=O)(=O)CCNCc1ccc(-c2ccc3ncnc(Nc4ccc(OCc5cccc(F)c5)c(Cl)c4)c3c2)o1`, the Potency is 5.9 µM (active).

For the compound `CN1C(C(=O)Nc2ccccn2)=C(O)c2ccccc2S1(=O)=O`, the Potency entry was “inactive”.

In the case of `CCN1CCCC1CNC(=O)c1cc(S(=O)(=O)CC)c(N)cc1OC` (stereo not drawn), the Potency entry is “inactive”.

In the case of `CN1CCN(CCCN2c3ccccc3Sc3ccc(Cl)cc32)CC1`, the Potency is 18.7 µM (active).

The nature of a further test: Quantitative High-Throughput drug screen in 47 multiple myeloma cell lines against the NCATS MIPE library collection: XG6_PLB cell viability assay (AID 1919865). Note: nearly all actives have a fitted effect of over 40% in size. The settings on record: XG6 myeloma viability, CellTiter-Glo ATP luminescence, 48 h; series mostly up to 45.8 µM. The method in brief:
as §1
For `CN1CCC(=C2c3ccccc3C=Cc3ccccc32)CC1`, the Potency was 8.33 µM (active).

For `CN(C)CCCN1c2ccccc2CCc2ccc(Cl)cc21`, the Potency was 0.372 µM (active).

For the compound `COc1cc2nc(N3CCN(C(=O)C4COc5ccccc5O4)CC3)nc(N)c2cc1OC` (stereo not drawn), the Potency is 20.9 µM (active).

`Cc1cc(C(C)(C)C)c(O)c(C)c1CC1=NCCN1`: the Potency result is “inactive”.

Take `COc1cc2nc(N(C)CCCNC(=O)C3CCCO3)nc(N)c2cc1OC` (stereo not drawn): the Potency entry was “inactive”.

Regarding `COc1cc2nc(N3CCN(C(=O)c4ccco4)CC3)nc(N)c2cc1OC`, the Potency was 7.43 µM (active).

In the case of `CN(C)C(=O)C(CCN1CCC(O)(c2ccc(Cl)cc2)CC1)(c1ccccc1)c1ccccc1`, the Potency was 20.9 µM (active).

As for `CC#C[C@]1(O)CC[C@H]2[C@@H]3CCC4=CC(=O)CCC4=C3[C@@H](c3ccc(N(C)C)cc3)C[C@@]21C`, the Potency is 0.264 µM (active).

For the compound `NC(=O)NO`, the Potency is 2.35 µM (active).

`Cn1c(=O)c2c(ncn2C)n(C)c1=O`: the Potency entry is “inactive”.

Regarding `CC[C@@]1(O)C(=O)OCc2c1cc1n(c2=O)Cc2cc3c(CN(C)C)c(O)ccc3nc2-1`, the Potency is 0.0132 µM (active).

`Cn1c(=O)c2[nH]cnc2n(C)c1=O`: the Potency was 26.4 µM (active).

On to `CC(C(=O)O)c1cccc(C(=O)c2ccccc2)c1` (stereo not drawn), for which the Potency was 13.2 µM (active).

In the case of `O=C(Nc1ccc([N+](=O)[O-])cc1Cl)c1cc(Cl)ccc1O`, the Potency was 1.32 µM (active).

For `O=c1[nH]cc(F)c(=O)[nH]1`, the Potency was 4.69 µM (active).

For `CN(Cc1cnc2nc(N)nc(N)c2n1)c1ccc(C(=O)N[C@@H](CCC(=O)O)C(=O)O)cc1`, the Potency was 0.0469 µM (active).

As to `O=C1c2c(O)ccc(O)c2C(=O)c2c(NCCNCCO)ccc(NCCNCCO)c21`, the Potency is 0.118 µM (active).

For `OCCN(CCO)c1nc(N2CCCCC2)c2nc(N(CCO)CCO)nc(N3CCCCC3)c2n1`, the Potency was 18.7 µM (active).

On to `CN1CCC(=C2c3ccccc3CC(=O)c3sccc32)CC1`, for which the Potency was 5.9 µM (active).

Take `COc1ccccc1OCC(O)CN1CCN(CC(=O)Nc2c(C)cccc2C)CC1` (stereo not drawn): the Potency result is “inactive”.

On to `Nc1nc2c(ncn2COC(CO)CO)c(=O)[nH]1`, for which the Potency is 20.9 µM (active).

As for `CC(C)NCC(O)c1ccc(O)c(O)c1` (stereo not drawn), the Potency was 0.743 µM (active).

Regarding `NC12CC3CC(CC(C3)C1)C2`, the Potency is 2.96 µM (active).

In the case of `CCC1(c2ccccc2)C(=O)NCNC1=O`, the Potency was 2.09 µM (active).

Consider `CC[N+](CC)(CC)CCOc1cccc(OCC[N+](CC)(CC)CC)c1OCC[N+](CC)(CC)CC`, for which the Potency entry was “inactive”.

`CS(=O)(=O)CCNCc1ccc(-c2ccc3ncnc(Nc4ccc(OCc5cccc(F)c5)c(Cl)c4)c3c2)o1`: the Potency is 0.001 µM (active).

As for `CN1C(C(=O)Nc2ccccn2)=C(O)c2ccccc2S1(=O)=O`, the Potency result is “inactive”.

Take `CCN1CCCC1CNC(=O)c1cc(S(=O)(=O)CC)c(N)cc1OC` (stereo not drawn): the Potency entry was “inactive”.

As to `CN1CCN(CCCN2c3ccccc3Sc3ccc(Cl)cc32)CC1`, the Potency is 14.8 µM (active).
